A selection: hits, their analogues and other compounds. The true share with any hit is near 0.99%.
TRHR PAM = qHTS for Small Molecule Agonists and Allosteric Enhancers of Human TRH Receptor: Primary Screen for Enhancers. enhancement, % at 2 µM. Thyrotropin-releasing hormone receptor (Homo sapiens), P34981. TRHR cells, fluo-8 calcium fluorescence, EC20 TRH enhancement. 0.66% of 360,000 active; in the data active = enhancement above about 30%; note: 0% is about no effect
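TRHR-expressing cells loaded with fluo-8 calcium dye were read kinetically (ex 480/em 530) during compound addition, then stimulated with an EC20 of TRH (10 nM final). Enhancement of the Gq-mediated intracellular calcium response was scored.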
TRPML1 agonist = qHTS for Agonists of the Human Mucolipin Transient Receptor Potential 1 (TRPML1); Mucolipin-1 (Homo sapiens), Q9GZU1; activation, % (test concentration not listed); TRPML1-expressing cells, Ca2+ dye fluorescence, FDSS; 0.12% of 410,000 active; AID 624414, 2012; in the data active = activation above about 50%; inconclusive = mostly about 30% to 49%; note: 0% is about no effect
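Cells: TRPML1-DL, 1X Tet inducer, ~16 h at 37 degrees C/5% CO2. Dye: ABD Ca8 no-wash + quencher, 45-90 min RT. Read: 10 s baseline, compound add, 110 s agonist phase; 54-4 EC80 (4uM final), 110 s antagonist phase.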
TRPML1 blocker = qHTS for Inhibitors of the Human Mucolipin Transient Receptor Potential 1 (TRPML1); TRPML1-inducible cells, Ca2+ dye fluorescence, FDSS; stronger effect = lower value; inhibition of EC80 agonist-evoked calcium signal; activity change, negative = inhibition, % (no concentration beside the values); 0.02% of 390,000 active; in the data active = activity change below about -50%; inconclusive = between about -30% and that limit;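 note: stimulus is agonist 54-4 at its EC80 concentration; % is set by controls: 0 for no effect and ±100 for the full control effect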
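Tet-induced TRPML1-DL cells loaded with Ca8 no-wash calcium dye were read kinetically on FDSS. Compound addition was followed by EC80 agonist 54-4 (4 uM final); inhibition was read over 110 s.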
TRPV1 agonist = HTS Assay for Compounds that Act as Agonists of the Vanilloid Receptor 1; TRPV1-expressing cells, Fluo-8 calcium influx, agonist mode; activation, % at 8.33 µM; 0.19% of 320,000 active; AID 540275, 2011; in the data active = activation above about 80%; inconclusive = between about 30% and that limit; note: 0% is about no effect
Target sequence (Q8NER1 whole entry, looked up): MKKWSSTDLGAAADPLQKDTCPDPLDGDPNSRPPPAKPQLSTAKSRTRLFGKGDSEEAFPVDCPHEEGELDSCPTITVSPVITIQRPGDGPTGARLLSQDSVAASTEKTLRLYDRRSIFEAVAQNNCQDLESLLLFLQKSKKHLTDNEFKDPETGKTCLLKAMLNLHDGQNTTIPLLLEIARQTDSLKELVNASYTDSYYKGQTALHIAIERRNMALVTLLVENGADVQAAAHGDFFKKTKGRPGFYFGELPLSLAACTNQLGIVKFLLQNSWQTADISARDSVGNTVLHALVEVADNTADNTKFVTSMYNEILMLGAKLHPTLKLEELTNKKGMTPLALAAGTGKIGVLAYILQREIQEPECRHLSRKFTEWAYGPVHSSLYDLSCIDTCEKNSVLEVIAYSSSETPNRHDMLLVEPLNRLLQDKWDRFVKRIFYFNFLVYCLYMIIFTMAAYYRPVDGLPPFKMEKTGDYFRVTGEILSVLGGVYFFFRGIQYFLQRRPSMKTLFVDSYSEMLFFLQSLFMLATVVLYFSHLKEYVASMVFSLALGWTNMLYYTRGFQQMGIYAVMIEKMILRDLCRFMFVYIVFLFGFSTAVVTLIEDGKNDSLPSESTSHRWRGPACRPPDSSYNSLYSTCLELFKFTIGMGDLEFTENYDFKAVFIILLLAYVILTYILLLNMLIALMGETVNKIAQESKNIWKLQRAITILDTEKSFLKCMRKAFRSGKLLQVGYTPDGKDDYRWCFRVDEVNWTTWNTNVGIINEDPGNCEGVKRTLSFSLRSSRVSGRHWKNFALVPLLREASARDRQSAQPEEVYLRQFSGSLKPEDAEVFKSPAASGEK
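TRPV1-expressing cells were cultured overnight at 35.5C and loaded with Fluo-8 calcium dye for 40 to 90 min at room temperature. After a 10 s baseline, compound was added and calcium influx was read kinetically for 3 min (ex 480/em 520 nm).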
TRPV1 PAM = HTS Assay for Compounds that Act as Potentiators of the Vanilloid Receptor 1. Transient receptor potential cation channel subfamily V member 1 (Homo sapiens), Q8NER1. TRPV1-expressing cells, Fluo-8 calcium influx, capsaicin EC20 potentiation. potentiation, % at 8.33 µM. 0.02% of 320,000 active; in the data active = potentiation above about 80%; inconclusive = between about 30% and that limit; note: 0% is about no effect
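Fluo-8 calcium influx in TRPV1-expressing cells, kinetic read (ex 480/em 520 nm). Compound added and read 3 min for agonist activity, followed by capsaicin at EC20 final and 2 min further read for enhancement.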
TRHR ag = qHTS for Small Molecule Agonists and Allosteric Enhancers of Human TRH Receptor: Primary Screen for Agonists; Thyrotropin-releasing hormone receptor (Homo sapiens), P34981; TRHR cells, calcium flux fluo-8, FDSS agonist mode; activation, % at 2 µM; 0.18% of 360,000 active; AID 493084, 2011; in the data active = activation above about 30%; note: 0% is about no effect
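TRHR-expressing cells loaded with fluo-8 calcium dye; 23 nL library compound pin-transferred, kinetic FDSS fluorescence (Ex 480/Em 530) recorded about 180 s for agonist-induced calcium release, before a 10 nM TRH EC20 addition for potentiator mode.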
* = called active by the depositor; ? = inconclusive; / = no result given.

SMILES	TRHR PAM	TRPML1 agonist	TRPML1 blocker	TRPV1 agonist	TRPV1 PAM	TRHR ag
CC(=O)ON(C(C)=O)c1ccc(/C=C2/C=Cc3ccccc32)cc1	/	-1	/	/	/	/
COc1ccc(/C=C2\CCCc3c2nc2ccccc2c3C(=O)O)cc1OC	16	/	/	?	-8	214*
Nc1ccc(Oc2ccc(F)cc2)nc1	34*	2	-5	2	-6	0
CC(C)OC(=O)C(=O)NNc1ccccc1	3	0	15	-5	21	-2
CC(C)(C)n1nnnc1C(c1ccccc1)N1CCN(c2ccc(F)cc2)CC1 (configuration not stated)	/	2	/	/	/	/
Oc1ccc(CNCc2ccc3c(c2)OCO3)c2cccnc12	-5	/	/	/	/	0
CCCCN1C(=O)/C(=C/C=C2\SCCN2C)SC1=S	-1	3	-3	?	-5	20
COc1ccc(C(CNC(=O)c2nn(-c3ccccc3)c(=O)c3ccccc23)N2CCOCC2)cc1 (configuration not stated)	32*	-1	-3	28	-5	0
CC1(C)CC(=O)c2c(noc2-c2ccccc2)C1	12	-1	-6	-5	12	-1
Oc1sc(C=Nc2ccc(F)cc2)c2ccccc12	-2	14	28	1	-10	-1
CC1OC(O[C@H]2CC[C@]3(C)C4C=C[C@]56OC[C@@]7(CC[C@@H](C)[C@H](C)C75)[C@H](O)C[C@@]6(C)[C@]4(C)CC[C@H]3C2(C)C)C(OC2OC(CO)C(O)C(O)C2OC2OCC(O)C(O)C2O)C(O)C1O (some centres not stated)	-22	/	/	?	-45	48*
O=C(N/N=C/c1c(O)ccc2ccccc12)c1cccnc1	8	5	12	30	-18	36*
COC(=O)[C@@H]1CCCN1S(=O)(=O)Cc1ccccc1	/	0	/	/	/	/
COc1cccc(CNC(=O)CCn2ccc3cc(S(=O)(=O)N4CCCC4)ccc32)c1	-8	-1	15	89*	10	0
O=C(CNC(=O)C1CCCCCC1)OC(C(=O)Nc1cc(C(F)(F)F)ccc1Cl)c1ccccc1 (configuration not stated)	1	/	/	/	/	-1
CCOCC(=O)Nc1ccccc1C(=O)OCC	-2	0	29	-1	-6	-1
Cc1ccc2oc(C(=O)NCC3CCOCC3)c(C)c2c1	13	0	-19	84*	-12	-1
O=c1c(Cl)c(Cl)cnn1Cc1nnc(-c2ccccc2Br)o1	39*	-1	10	1	-2	1
O=C(c1ccc(C(F)(F)F)cc1)C1CCCN(C(=O)CCc2ccncc2)C1 (configuration not stated)	-2	0	1	87*	-14	0
O=C(Nc1ccc(Cc2ccc(NC(=O)N3CCOCC3)cc2)cc1)N1CCOCC1	-3	0	10	1	-2	0
Nc1ccc2nc(CCc3ccccc3)[nH]c2c1	5	-1	1	24	-7	0
COCCNC(=O)CN(Cc1ccc2c(c1)OCO2)C(=O)CCC(=O)Nc1nccs1	3	0	-7	0	-1	1
N#C/C(=C/c1ccc(N2CCCCC2)o1)C(=O)Nc1ccc(Cl)cc1	0	61*	-11	?	10	165*
